# B2AR arrestin: qHTS assay of beta-arrestin-biased ligands of beta2-adrenergic receptor. Beta-2 adrenergic receptor (Homo sapiens), P07550. beta-arrestin recruitment to beta2AR, cell-based reporter. Potency, µM (top dose mostly 46.1 µM), for the others: top-dose activation, actives largely listed as activators. 0.02% of 330,000 active. AID 492947, 2010; active means well fitted activation curve with a large enough effect;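 further: potency means the concentration at half of the fitted maximal effect; 0% = DMSO controls and full agonism = EC100 isoproterenol or metaproterenol; nearly all actives have a fitted effect of over 65% in size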
# Giardia kill: Small Molecules that selectively kill Giardia lamblia: qHTS; 0.15% of 340,000 active; AID 540267, 2011; Giardia lamblia trophozoite viability; activity change, % at 7.66 µM, hits read low; in the data active means activity change below about -80%;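 further: parasites exposed to compound for two days anaerobically before the ATP read; on the % scale 0 is the no-effect control and ±100 the full control effect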
#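 ATP-content bioluminescence gauges trophozoite survival. Cells (100/well) receive compound and incubate anaerobically for 48 hrs at 37 deg C; detection reagent follows for 15-30 min at room temperature.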
# DRD3 agonist: qHTS of D3 Dopamine Receptor Agonist: qHTS; D(3) dopamine receptor (Homo sapiens), P35462; D3R DiscoveRx beta-arrestin cells, luminescence, 90 min; max activation, %; 0.58% of 410,000 active; AID 652048, 2013; in the data active means max activation above about 30%; further: 0% is about no effect
# Target sequence (P35462 whole entry, looked up): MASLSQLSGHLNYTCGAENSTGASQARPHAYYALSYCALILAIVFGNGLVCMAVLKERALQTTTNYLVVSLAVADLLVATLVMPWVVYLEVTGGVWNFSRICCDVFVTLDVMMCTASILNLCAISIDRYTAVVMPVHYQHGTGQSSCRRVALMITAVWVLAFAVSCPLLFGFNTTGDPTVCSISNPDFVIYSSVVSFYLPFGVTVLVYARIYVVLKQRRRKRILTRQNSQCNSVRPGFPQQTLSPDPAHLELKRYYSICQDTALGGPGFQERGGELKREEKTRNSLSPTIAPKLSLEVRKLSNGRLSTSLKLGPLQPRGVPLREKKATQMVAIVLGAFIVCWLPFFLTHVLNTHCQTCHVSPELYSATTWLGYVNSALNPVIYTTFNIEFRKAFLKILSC
#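 Cells at 1500/well, incubated overnight, then treated with pinned compounds (dopamine as control) for 90 min at 37 degrees C. DiscoveRx reagent added for 30 - 60 minutes at room temperature; luminescence read.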
# D3 antag: qHTS of D3 Dopamine Receptor Antagonist: qHTS. D(3) dopamine receptor (Homo sapiens), P35462. D3R cells, DiscoveRx beta-arrestin luminescence, antagonist mode; hits give low values. max response, negative = inhibition, %. 2.5% of 360,000 active. AID 652054, 2013; in the data active means max response below about -50%; further: on the % scale 0 is the no-effect control and ±100 the full control effect
#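 Cells expressing the human receptor were seeded at 1500 cells/well, incubated overnight at 37 degrees C in 5% CO2, then exposed to library compounds with dopamine controls for 90 minutes at 37 degrees C before luminescent detection.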
# * hit, by the source's call; / = no result shown. Shown are actives, neighbours in structure and some others; about 2.8% of the full set was active somewhere.
SMILES,B2AR arrestin,Giardia kill,DRD3 agonist,D3 antag
Nc1ccc(C2CCCc3nonc32)c2nonc12 (stereo not drawn),0%,0,-8,-63*
CCOC(=O)c1cnc(-c2ccccc2)nc1N1CCOCC1,0%,4,-2,1
CC(C)c1ccc(OCC(=O)Nc2cc(-c3ccccc3)no2)cc1,/,/,-9,/
Cn1nnc(NC(=S)NC(=O)c2cc(Cl)ccc2Cl)n1,-1%,-17,-21,-70*
S=C(Nc1ccccc1)Nc1nc2ccccc2n1CCOc1ccccc1,1%,-4,26,20
COc1ccc(C(CNC(=O)c2cccc(S(=O)(=O)Nc3ccc(F)cc3)c2)N2CCCCC2)cc1 (stereo not drawn),/,-25,-24,-72*
CCOC(=O)[C@H]1[C@H]2COc3ccc(Br)cc3[C@@H]2N2C(=O)c3cc(OC)c(OC)cc3NC(=O)[C@@]12C,-1%,-2,5,6
CCC(C)NCCOc1ccc(C)cc1[N+](=O)[O-] (stereo not drawn),-1%,27,-17,-60*
CC(C)c1ccccc1NC(=S)NC1CCN(Cc2ccccc2)CC1,0%,-18,-40,-79*
CCCCN(C)C(=O)c1nc2ccccn2c1CNCCCn1ncc2ccccc21,0%,18,-14,-77*
CCc1ccc(NC(=O)CCn2c(=O)c3cccn3c3ccccc32)cc1,1%,12,-21,-54*
